Sm TGR inh – S. mansoni TGR enzyme inhibition | purified TGR, DTNB reduction, TNB absorbance 405 nm | Potency, µM (doses to about 114 µM), for inactives: at the highest dose activity change, negative = inhibition, actives largely listed as inhibitors | hit rate 3% among 360,000 | AID 485364; note: % is set by controls: 0 for no effect and ±100 for the full control effect; nearly all actives have a fitted effect of over 60% in size
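TGR 20 nM + NADPH 100 uM (dispensed conc.), cpd preinc 15 min RT; start with NADPH (500 uM addition) then DTNB (15 mM addition). Kinetic TNB absorbance, 405 nm filter. Four-parameter Hill fit across titration.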
AmpC detergent – inhibitors of E. coli AmpC beta-lactamase with detergent; P00811; Potency, µM (series often up to 114 µM), without a hit: at the top dose activity change, negative = inhibition, actives largely listed as inhibitors; hit rate 0.041% among 370,000; AID 485294; AmpC hydrolysis of nitrocefin, absorbance 480 nm, 0.01% Triton;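 note: 0% = no-compound wells and -100% = no-enzyme wells; nearly all actives have a fitted effect of over 25% in size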
Target sequence (P00811 whole entry, looked up): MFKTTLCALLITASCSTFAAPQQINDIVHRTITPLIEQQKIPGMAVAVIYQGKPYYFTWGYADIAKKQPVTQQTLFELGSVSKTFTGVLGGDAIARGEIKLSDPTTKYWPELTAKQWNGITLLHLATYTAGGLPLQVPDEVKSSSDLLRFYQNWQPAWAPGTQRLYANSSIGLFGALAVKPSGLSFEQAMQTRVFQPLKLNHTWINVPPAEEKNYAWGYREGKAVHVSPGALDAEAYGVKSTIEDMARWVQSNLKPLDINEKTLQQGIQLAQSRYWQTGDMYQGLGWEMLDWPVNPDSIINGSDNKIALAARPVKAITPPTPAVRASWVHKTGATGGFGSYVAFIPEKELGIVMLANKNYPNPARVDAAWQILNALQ
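AmpC (5.3 nM in the dispensed reagent) in 20 mM phosphate pH 7.0 with 0.01% (detergent screen) or 0.0001% Triton X-100 was preincubated with compounds for 15 min at room temperature. Nitrocefin was then added from an 800 uM solution, and hydrolysis was followed at 480 nm.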
Pf growth 48h – inhibits P. falciparum growth in the first generation, 48 h. AID 504832. hit rate 5.9% among 310,000. P. falciparum luciferase growth in erythrocytes, 48 h. Potency, µM (series often up to 28.7 µM), for the others: at the highest dose activity change, negative = inhibition, hits mostly inhibitors; note: % is set by controls: 0 for no effect and ±100 for the full control effect
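Firefly luciferase activity from engineered P. falciparum reports growth; inhibitors lower the luminescent signal. Cultures contained 2% hematocrit erythrocytes at 0.1% final parasitemia.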
SARS PLpro yeast – SARS-CoV PLP inhibition in yeast | S. cerevisiae expressing SARS-CoV PLpro, growth rescue | Potency, µM (highest dose often 32.9 µM), for inactives: top-dose activity, positive = growth rescue, actives largely listed as activators | hit rate 0.19% among 330,000 | AID 485353; calls by dose curve; note: 0% is about no effect; nearly all actives have a fitted effect of over 55% in size
Pf growth 96h – inhibits malaria parasite growth, 96 h; P. falciparum luciferase reporter growth, 96 h; Potency, µM (highest dose often 28.7 µM), for inactives: top-dose activity change, negative = inhibition, usual class: inhibitors; hit rate 6.9% among 320,000; note: % is set by controls: 0 for no effect and ±100 for the full control effect
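P. falciparum expressing integrated firefly luciferase, in erythrocytes at 2% hematocrit, 0.05% parasitemia, incubated with compounds 96 h at 37 C, 5% CO2. Growth inhibition read as loss of luminescence; two-generation exposure targets delayed-death apicoplast inhibitors.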
AmpC inh no detg – inhibitors of E. coli AmpC beta-lactamase without detergent | hit rate 0.52% among 330,000 | AID 485341 | P00811 | Potency, µM (series often up to 57.1 µM), without a hit: at the highest dose activity change, negative = inhibition, hits mostly inhibitors | AmpC nitrocefin hydrolysis, absorbance 480 nm, 0.0001% Triton;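 note: plate controls were no compound for no effect and no enzyme for full effect; nearly all actives have a fitted effect of over 20% in size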
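AmpC (5.3 nM in the dispensed reagent) in 20 mM phosphate pH 7.0 with 0.01% (detergent screen) or 0.0001% Triton X-100 was preincubated with compounds for 15 min at room temperature. Nitrocefin was then added from an 800 uM solution, and hydrolysis was followed at 480 nm.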
* hit, by the source's call; i = inactive; ? = inconclusive; nt = no result given; [ ] = remark or other dose. Shown are actives, neighbours in structure and some others; about 12% of the full set was active somewhere. Unless noted, calls come from the whole dose curve; as a rule, active = well fitted curve in the direction sought with a large enough effect; inconclusive = small, poorly fitted or top-dose-only effect, or another doubt; inactive = no such curve, though single readings can be large; an effect the other way counts as inactive or inconclusive. Potency is the fitted concentration of half-maximal effect.

SMILES	Sm TGR inh	AmpC detergent	Pf growth 48h	SARS PLpro yeast	Pf growth 96h	AmpC inh no detg
COc1ccc(C2(CNC(=O)/C=C\c3ccco3)CCCC2)cc1OC	3.16µM*	-4.4%	11.7µM*	-2.9%	?	77.9%
CCOc1cccc(-c2c(C(=O)N/N=C/c3ccc(C)s3)nnn2-c2nonc2N)c1	-8.3%	-0.9%	?	28.1%	14.7µM*	-37.2%
CCN(C(=O)Cn1cc(C(=O)c2ccc(F)cc2)c(=O)c2ccc(C)nc21)c1cccc(C)c1	0.6%	5.2%	nt	nt	nt	nt
Cc1cc(C)c(S(=O)(=O)c2ccccc2)c(OC(=O)c2ccc(Cl)cc2Cl)n1	23.0%	-9.1%	nt	-5.1%	?	-4.8%
COCCNC(=S)N/N=C(\C)c1ccc(O)cc1	-25.2%	-11.4%	29.2%	13.5%	37.0%	-21.3%
O=C(c1cc(C2CC2)nn1-c1ccccc1)N1CCN(S(=O)(=O)c2cccc(F)c2)CC1	3.5%	-1.8%	8.28µM*	-5.3%	?	-8.5%
COc1cccc(-c2c(C(=O)N/N=C/c3ccc(C)s3)nnn2-c2nonc2N)c1	-1.2%	-12.1%	10.4µM*	-4.5%	4.15µM*	-30.8%
CC(NC(=O)c1ccccc1F)c1nnc(SCC(=O)NC2CCCC2)n1C (stereo unspecified)	-9.7%	-8.7%	7.8%	0.9%	18.9%	-6.5%
N#CC(=C=[N-])C1=C(C#N)C(c2ccccc2F)C([n+]2ccccc2)C(O)(C2CC2)N1 (stereo unspecified)	-25.8%	-0.4%	11.0%	6.2%	nt	-38.9%
COc1ccc(OCc2nnc(SCC(=O)N3CCCc4ccccc43)n2-c2ccc(C)cc2)cc1	-12.0%	3.5%	11.7µM*	-0.1%	nt	40.5%
O=C(Oc1ccc2c(=O)c(Oc3ccc4ccccc4c3)coc2c1)c1cncc(Br)c1	-3.0%	5.4%	12.4%	-7.5%	20.1%	-33.5%
CCOC(=O)c1c(O)c2ccccc2n(C)c1=O	0.0%	1.3%	14.4%	-0.1%	3.2%	-22.2%
N#CC(C#N)=C1C=CC=CN1/C(=C\c1ccccc1)C(=O)c1cccs1	0.282µM*	-13.9%	-0.1%	-41.0%	?	5.3%
CCOc1ccc(NC(=O)N(CCN(C)C)C(C)c2ccncc2)cc1 (stereo unspecified)	-27.4%	5.7%	nt	-2.9%	2.7%	-8.7%
COCCN1CCn2c(nc3cc([N+](=O)[O-])ccc32)C1	39.8µM*	-3.1%	76.2%	1.7%	5.4%	-14.6%
Cc1ccc(C2C3=C(CCCC3=O)N=C3c4ccccc4C(=O)C32)cc1 (stereo unspecified)	-20.6%	-2.9%	?	-4.2%	?	17.8µM*
Fc1ccc(OCCCCCn2ccnc2)cc1	-0.6%	4.6%	-24.1%	-1.1%	4.15µM*	0.6%
COc1ccc2c3c1O[C@H]1[C@@H](O)C=C[C@H]4C(C2)NCCC341 (stereo partly specified)	nt	nt	-12.3%	nt	0.169µM*	nt
CCN(Cc1ccncc1)Cc1c(O)ccc2cc(Br)ccc12	1.78µM*	-3.9%	5.86µM*	1.8%	6.57µM*	-56.3%
CN1c2ccccc2N(C)C1(C)c1ccccc1	44.7µM*	-17.1%	2.33µM*	-24.0%	-0.1%	25.5%
Cc1cc(C)c2nc(/N=C(\N)NC(=O)Nc3ccccc3)nc(C)c2c1	7.8%	-1.3%	1.85µM*	6.7%	13.1µM*	-12.2%
O=C(CSc1nc(=O)[nH]c2c1CCCC2)NCc1ccc(Cl)cc1	1.7%	1.0%	nt	nt	nt	nt
CCC(=O)N1CCc2cc(Br)cc(S(=O)(=O)N3CCC(C(=O)Nc4ccccc4CC)CC3)c21	7.6%	12.5%	nt	nt	nt	nt
CC(=O)NCCc1ccc(C(=O)COC(=O)c2cc(C)oc2C)cc1	nt	nt	nt	-0.2%	nt	31.6%
CCCCC1(Cc2ccc(OC)c([N+](=O)[O-])c2)C(=O)N(c2ccccc2)N(c2ccccc2)C1=O	16.6%	3.4%	1.47µM*	-14.1%	?	-14.1%
SMILES	Sm TGR inh	AmpC detergent	Pf growth 48h	SARS PLpro yeast	Pf growth 96h	AmpC inh no detg
CCOc1ccc(N2C(=O)Nc3ccc(Br)cc3C2(O)C(=O)NCCN(C)C)cc1 (stereo unspecified)	-27.5%	-11.3%	-7.6%	0.0%	1.85µM*	-15.7%
CC(C)(C)C1CCC(OC(=O)C[N+]2(C)CCCCC2)CC1 (stereo unspecified)	-3.7%	-0.8%	11.7µM*	-0.2%	-1.2%	19.7%
CCCS(=O)(=O)N1CCC(C(=O)NCc2ccccc2Cl)CC1	3.3%	-7.7%	24.2%	-3.1%	10.4µM*	-11.4%
Cc1cccc(NC(=O)C2CCN(S(=O)(=O)c3c(C)[nH]c(=O)[nH]c3=O)CC2)c1	7.5%	?	46.3%	-40.7%	13.1µM*	-4.1%
CCn1cc(C(=O)N2CCc3ccccc32)c(=O)c2cc(S(=O)(=O)N(C)C3CCCCC3)ccc21	4.0%	?	11.7µM*	-13.4%	?	47.6%
CC(/C=C1\SC(=Nc2cccnc2)NC1=O)=C\c1ccccc1	-2.9%	-4.0%	-1.4%	0.3%	-24.3%	-40.3%
CC(OC(=O)c1ccc(NS(=O)(=O)c2ccc3[nH]c(=O)[nH]c3c2)cc1)C(N)=O (stereo unspecified)	1.9%	?	16.3%	2.7%	36.1%	-15.8%
Cc1ccc(-c2csc(NC(=O)c3ccc(-c4ccccc4)cc3)n2)o1	10µM*	-13.0%	?	-29.3%	?	-21.0%
CN1CCc2c(sc3c2C(=O)NC(/C=C\c2ccccc2)N3)C1 (stereo unspecified)	10µM*	0.7%	6.1%	0.9%	-11.9%	-4.2%
CCOC(=O)C(=CN=C(N)Nc1nc2ccccc2o1)C(=O)OCC	3.3%	8.1%	-6.7%	0.4%	10.4µM*	-32.9%
Cc1cc(OCC(=O)Nc2cc(-c3nc4ccccc4[nH]3)ccc2C)ccc1Cl	-3.6%	0.8%	nt	nt	nt	nt
CCOc1ccc(CCNC(=O)CCCc2nnc3n(CC)c(=O)c4sccc4n23)cc1OCC	2.8%	?	nt	nt	nt	nt
Oc1ccc(/C=N/Nc2ccc3ccccc3c2)c(O)c1	44.7µM*	-9.7%	?	-1.3%	?	-45.3%
O=C(c1ccc(NS(=O)(=O)c2ccc(F)cc2)cc1)N1CCC1	-10.8%	-7.4%	18.3%	-0.6%	-4.8%	-4.7%
COc1cccc(/C=C2\CCC(C3CCCC3)C2=O)c1 (stereo unspecified)	39.8µM*	-1.9%	58.5%	-1.2%	40.0%	-30.4%
